One may read the AC50 as the concentration at which the activity in the assay is half-maximal.

Hit rate of the full screen: of about 16,000 compounds, about 5,700 (36%) were called active. Not shown: some 24% with an inconclusive outcome. The list shows a part of the results. A number with no mark means an inactive call. The call rests on the fitted dose curve; in most records, active means well fitted curve in the direction sought with a large enough effect; inconclusive means small, poorly fitted or top-dose-only effect, or effect the other way; inactive means no such curve, though single readings can be large or run the other way.
On the % scale 0 is the no-effect control and ±100 the full control effect.

Chain of Cytochrome P450 1A2 (Homo sapiens) (P05177 whole entry, looked up): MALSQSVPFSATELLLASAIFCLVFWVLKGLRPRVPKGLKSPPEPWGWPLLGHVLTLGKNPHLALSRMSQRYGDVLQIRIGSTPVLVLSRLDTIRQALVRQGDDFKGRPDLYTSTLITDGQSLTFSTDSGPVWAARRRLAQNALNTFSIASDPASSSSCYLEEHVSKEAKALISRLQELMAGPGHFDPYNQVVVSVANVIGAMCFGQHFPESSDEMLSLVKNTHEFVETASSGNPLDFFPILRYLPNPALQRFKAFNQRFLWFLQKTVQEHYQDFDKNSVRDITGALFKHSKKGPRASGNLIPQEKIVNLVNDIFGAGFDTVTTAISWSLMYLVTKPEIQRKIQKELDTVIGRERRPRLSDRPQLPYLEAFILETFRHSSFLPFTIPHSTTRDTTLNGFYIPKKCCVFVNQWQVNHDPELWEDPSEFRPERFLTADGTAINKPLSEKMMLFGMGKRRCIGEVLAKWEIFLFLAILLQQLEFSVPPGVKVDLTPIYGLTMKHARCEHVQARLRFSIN

This assay has as its target Cytochrome P450 1A2 (Homo sapiens) (UniProt P05177). The assay is described as follows: Cytochrome panel assay with activity outcomes. Particulars: recombinant CYP, pro-luciferin dealkylation, luminescence, p450-cyp1a2; series mostly up to 57.1 µM.
For the molecule `Cn1c(=O)c(-c2cc(F)cc(F)c2)nc2cnc(Oc3ccccc3)nc21`, the half-maximal activity concentration (AC50) is 2 µM (active).
On the same count and under the same terms, with `Cn1c(=O)cnc2cnc(Oc3ccccc3)nc21` the figure was 10 µM (active).
Same read-out and setting: with `Cc1ccc(Cc2cnc(NC(=O)c3cccs3)s2)cc1` the figure was 1.41 µM (active); with `Cc1ccc(C(=O)NC(=S)Nc2ccc3c(c2)OCCO3)c(C)c1`, 7.08 µM (active); with `CC1(C)Cc2c(sc3nc(-c4ccccc4)n(N)c(=O)c23)CO1`, 7.08 µM (active).
Still for that read-out and setting: with `COc1ccccc1-c1nc(N(C)Cc2ccco2)c2ccccc2n1` the figure was 0.501 µM (active).
With `Cc1nnc(SCC2=C(C(=O)O)N3C(=O)[C@@H](NC(=O)Cn4cnnn4)[C@@H]3SC2)s1`, the AC50 entry was “inactive”.
`CN[C@@H](c1ccncc1)[C@@H](NC)c1ccncc1`: the activity, negative = inhibition was -13.3% [at 11.4 µM].
Regarding `c1cc(NNc2cccc(-c3nn[nH]n3)c2)cc(-c2nn[nH]n2)c1`, the activity, negative = inhibition is -15.5% [at 2.29 µM].
As for `Cc1cc(Oc2ccccc2)nc(NCc2ccccc2)n1`, the AC50 is 12.6 µM (active).
On the same count and under the same terms, in the case of `O=C(c1cnccn1)N1CCC2(CC1)CN(Cc1cc(C(F)(F)F)cc(C(F)(F)F)c1)C2` it was “inactive”.
Turning to `C=CC[C@@H]1C=C[C@H](ON=C(C)C)[C@H](CO)O1`, the activity, negative = inhibition was 3.87% [at 11.4 µM].
`N/C(CC/C(N)=N/O)=N\O`: the activity, negative = inhibition is -17.8% [at 11.4 µM].
Consider `Cc1ccc(S(=O)(=O)NCC2CCC(C(=O)O)CC2)cc1` (configuration not stated), for which the AC50 result is “inactive”.
The same measure, in the same setting: with `O=C(NC(Cc1ccccc1)C(=O)O)/C(=C\c1ccco1)NC(=O)c1ccc(Br)cc1` (configuration not stated) the entry was “inactive”; with `CC(=O)n1nc(-c2ccco2)nc1N`, 10 µM (active); with `O=C(NCCc1ccccc1)C(=O)NCC1(c2ccccc2)CCCC1`, “inactive”.
Take `C/C(Cl)=C\Cn1c(N2CCCC2)nc2c1c(=O)[nH]c(=O)n2C`: the AC50 is 14.1 µM (active).
`COCC(=O)Nc1c(I)c(C(=O)NC[C@@H](O)CO)c(I)c(C(=O)N(C)C[C@@H](O)CO)c1I`: the AC50 result is “inactive”.
Same read-out and setting: with `CC1CCN(c2cc(N3CCC(C)CC3)c([N+](=O)[O-])cc2/C=C(\C#N)c2nn(-c3ccccc3)c(N)c2C#N)CC1` the entry was “inactive”; with `CCCCN(CC)Cc1ccc(CNC(=O)Nc2ccc(OC)cc2OC)o1`, “inactive”.
As for `Cc1ccc(S(=O)(=O)N[C@@H]2COC(=O)C/C=C\[C@H](C)COC(=O)N[C@@H](C)C(=O)C/C=C\[C@H]2C)cc1`, the activity, negative = inhibition is -0.145% [at 11.4 µM].
Turning to `CSc1nc(N)c2ncn([C@@H]3O[C@@H](COP(=O)(O)OP(=O)(O)O)[C@@H](O)[C@H]3O)c2n1`, the AC50 entry is “inactive”.
Same read-out and setting: with `CN(C)Cc1ccccc1-c1nc(N2CCOCC2)c2ccccc2n1` the figure was 20 µM (active); with `Cc1cccc(C(=O)N2CCN(c3ccc([N+](=O)[O-])c(NCc4ccco4)c3)CC2)c1`, “inactive”; with `COc1ccc(Oc2ncc3nc(-c4ccc(Cl)cc4)c(=O)n(C)c3n2)cc1`, 0.631 µM (active).
The same measure, in the same setting: in the case of `CCOC(=O)C1CCCN(C/C=C/c2ccccc2[N+](=O)[O-])C1` (configuration not stated) it was 4.47 µM (active).
Still for that read-out and setting: with `O=C(NCC1CCCO1)C1CCC(=O)N1CCc1ccccc1` (configuration not stated) the entry was “inactive”.
Take `CN1CCN(NC(=O)c2ccccc2F)CC1`: the AC50 result is “inactive”.
Same read-out and setting: in the case of `N=c1sc2ccccc2n1CCS` (tested in a mixture with another compound) it was 1 µM (active); in that of `Cc1ccc(C(=O)N2C3C=CC(C3)C2(C(F)(F)F)C(F)(F)F)cc1` (configuration not stated), “inactive”.
In the case of `Cc1cc(=O)[nH]c(-n2[nH]c(C)cc2=O)n1`, the AC50 result was “inactive”.
As to `NC(=O)Cn1c(=O)n(Cc2ccco2)c(=O)c2c3c(sc21)CCCCC3`, the AC50 is 4.47 µM (active).
The same measure, in the same setting: in the case of `COc1cccc(CSc2nnc(C(F)(F)F)n2Cc2ccc(F)cc2)c1` it was 11.2 µM (active); in that of `c1ccc2nc(-c3ccncc3)ccc2c1`, 1 µM (active).
Still for that read-out and setting: with `CNC(=S)NNC(=O)c1sccc1OCc1ccc(C)cc1` the figure was 5.01 µM (active); with `O=C1c2ccccc2C(=O)N1CCCCN(C(=O)c1cccc([N+](=O)[O-])c1)c1ccc(Cl)cc1`, “inactive”.
On to `C/C(=N\O)c1cccc[n+]1Cc1ccccc1`, for which the activity, negative = inhibition is -0.979% [at 11.4 µM].
As to `CN(C)Cc1ccc(O)c(CN(C)C)n1`, the activity, negative = inhibition is -8.37% [at 11.4 µM].
The same measure, in the same setting: in the case of `C#CCCCO/N=C1/[C@H]2O[C@@H]2[C@@H](O)[C@H]2[C@H]1CCn1c(=O)n([C@@H](CC)c3ccccc3)c(=O)n12` it was -5% [at 11.4 µM]; in that of `CC(C)(C)N1C(=O)[C@H]2[C@@H]3[C@H](O)C=CC(=O)[C@H]3CC[C@H]2C1=O`, -5.4% [at 11.4 µM].
`OC[C@@H]1O[C@@H](n2cnc3c(NC4CCCC4)ncnc32)[C@@H](O)[C@H]1O`: the AC50 result was “inactive”.
Turning to `Cc1cc2c(c(=O)o1)[C@H](O)[C@H]1O[C@@H]1C2=O`, the activity, negative = inhibition was 2.69% [at 11.4 µM].
Consider `O=C(COc1ccc2ccccc2c1)Nc1ccc(Cc2ccncc2)cc1`, for which the AC50 is 0.112 µM (active).
Same read-out and setting: with `Cn1cc(C(=O)c2cccc(Cl)c2Cl)cc1C(=O)O` the entry was “inactive”; with `Cc1cccc(CNc2ncnc3ccc(-c4cccc(C#N)c4)cc23)c1`, 0.631 µM (active); with `COc1ccccc1CCn1c(=O)c(-c2cccs2)nc2cncnc21`, 2 µM (active).
As to `COc1ccc(C2C(C#N)=C(N)OC3=C2C(=O)CC(C)(C)C3)c([N+](=O)[O-])c1OC` (configuration not stated), the AC50 entry is “inactive”.
Same read-out and setting: with `CN(C)c1ncc2nc(CCc3ccccc3)c(=O)n(Cc3cccs3)c2n1` the figure was 1.58 µM (active); with `CN1CCN(c2ncc3nc(-c4cn(C)c5ccccc45)c(=O)n(CCc4ccccc4)c3n2)CC1`, “inactive”; with `CCn1c(SC)nnc1C1CCN(S(=O)(=O)c2ccc(OC)cc2)CC1`, “inactive”.
Take `Cc1sc(=NC(=O)c2ccco2)n(C)c1-c1ccc(F)cc1`: the AC50 was 8.91 µM (active).
Same read-out and setting: with `Cc1cccc(C)c1NC(=O)CS(=O)CC(=O)NCCCc1ccccc1` (configuration not stated) the entry was “inactive”.
As to `CN(NC(=O)NN)c1ncc(C(F)(F)F)cc1Cl`, the AC50 is 14.1 µM (active).
On the same count and under the same terms, in the case of `O=S(=O)(c1ccccc1)N1CCC2(CC1)CN(C(c1ccccc1)c1ccccc1)C2` it was “inactive”; in that of `O=C(OCc1nc2ccccc2s1)c1ccc(Br)s1`, 3.16 µM (active); in that of `Cc1ccc(S(=O)(=O)Oc2ccc(/C=C(/NC(=O)c3ccccc3)C(=O)Nc3ccccc3)cc2)cc1`, “inactive”.
As to `O[C@@](CCN1CCCCC1)(c1ccccc1)C1CCCCC1`, the AC50 entry was “inactive”.
On the same count and under the same terms, with `CCOC(=O)CC1C(=O)NCCN1S(=O)(=O)c1ccc(Cl)c(Cl)c1` (configuration not stated) the entry was “inactive”; with `C=CCSc1nc(NC)c2sccc2n1`, 1 µM (active); with `c1ccc(-c2ccc3c(c2)c2c4n3CCN=C4CCC2)cc1`, 2.82 µM (active).
Regarding `c1ccc(-n2ncc3c2ncn2cnnc32)cc1`, the AC50 is 6.31 µM (active).
Still for that read-out and setting: with `COc1cccc(CN2C(=O)N(C(C)C)C(N(O)C(=O)NC(C)C)C2(C)C)c1OC` (configuration not stated) the entry was “inactive”.
Take `CCC(C)N1C(=O)C2C(C(=O)Nc3cccc(OC)c3)C3C=CC2(O3)C1C(=O)NC1CCCCC1C` (configuration not stated): the AC50 result is “inactive”.
Same read-out and setting: in the case of `O=C(c1ccco1)N1CCC[C@@]2(CCN(c3ccncc3)C2)C1` it was 12.6 µM (active); in that of `Cc1c(/N=C/c2ccco2)n(Cc2ccccc2)c2ccccc12`, 1.12 µM (active).
On the same count and under the same terms, with `Cc1ccc(NCCC(=O)c2ccc(Cl)c(Cl)c2)cc1` the figure was 1.26 µM (active); with `CC1=NN(c2ccccc2)C(=O)/C1=C\c1c(C)[nH]n(-c2ccccc2)c1=O`, “inactive”.
As for `COc1ccc(NC(=O)C2c3cc(OC)c(OC)cc3C(=O)N(C)C2c2cccnc2)cc1OC` (configuration not stated), the AC50 result is “inactive”.
The same measure, in the same setting: in the case of `O=C(NCc1ccccc1)c1cccc(COc2cccc(Cl)c2)c1` it was 17.8 µM (active); in that of `Cc1cccc(CSc2cccc3cccnc23)c1`, 2 µM (active); in that of `CCOC(=O)c1c2c(n3ccccc13)C(=O)c1ccccc1C2=O`, 0.1 µM (active).
On the same count and under the same terms, with `Cc1cc(C)c(S(=O)(=O)NNC(=O)C2CCN(Cc3ccccc3)CC2)c(C)c1` the entry was “inactive”.
Still for that read-out and setting: in the case of `c1ncc(-c2ccc3c(c2)OCO3)c(NCCc2cnc[nH]2)n1` it was 0.398 µM (active).
`CC1=C(C(=O)O)N2C(=O)C(NC(=O)c3ccn(C)n3)C2SC1` (configuration not stated): the AC50 entry was “inactive”.
Turning to `Cc1nn2c(NCC(C)C)c3c(nc2c1-c1ccccc1)CCC3`, the AC50 is 2.82 µM (active).
On the same count and under the same terms, in the case of `COc1ccc(NC(=O)N2CC3(CCN(C(=O)c4c(C)noc4C)CC3)C2)cc1` it was “inactive”; in that of `O=Nc1c(-c2c(O)[nH]c3ccccc23)[nH]c2ccccc12`, 0.0316 µM (active).
Regarding `O=C(O)c1ccc(S(=O)(=O)N=Nc2c(O)[nH]c3ccccc23)cc1`, the activity, negative = inhibition is -11.7% [at 11.4 µM].
Same read-out and setting: in the case of `Nc1ncnc2c1ncn2[C@H]1O[C@@H](CO)[C@@H](O)[C@H]1N` it was -8.67% [at 11.4 µM].
As to `COC(=O)C1C(O)=C(C=NCc2ccccc2)C(=O)CC1(C)C` (configuration not stated), the AC50 result is “inactive”.
In the case of `O=C(O)[C@@H]1CCCN1`, the activity, negative = inhibition is -12% [at 11.4 µM].
With `Cc1cccc(CNc2cc(-c3ccc(N(C)C)cc3)ncn2)c1`, the AC50 was 1 µM (active).
Still for that read-out and setting: with `COc1ccc(/C=C2\SC(=O)N(CCNC(=O)C3CC(=O)N(c4ccccc4)C3)C2=O)cc1` (configuration not stated) the entry was “inactive”.
For `Nc1nc(N)c2nn(-c3ccc(C(=O)O)cc3)nc2n1`, the activity, negative = inhibition was -13.4% [at 2.29 µM].
For the molecule `CC(=O)NNc1nc2ccccc2s1`, the AC50 was 11.2 µM (active).
For `O=C(Nc1ccccc1)[C@@]12C[C@@H]1/C(=N/O)c1ccccc1O2`, the AC50 was 2.51 µM (active).
Take `Cc1nc2cnc(N3CCOCC3)nc2n(C)c1=O`: the AC50 is 6.31 µM (active).
Turning to `Cc1nc2cnc(N(C)C)nc2n(Cc2cccs2)c1=O`, the AC50 was 1.26 µM (active).
Same read-out and setting: in the case of `COCCCNC(=O)CN(c1ccc(OC)cc1)S(=O)(=O)c1ccc(NC(C)=O)cc1` it was “inactive”.
With `O=C(O)[C@H](Cc1c[nH]c2ccccc12)N1C(=O)c2ccccc2C1=O`, the activity, negative = inhibition is -8.32% [at 2.29 µM].
Same read-out and setting: in the case of `O=C(O)[C@@H]1CCCN1Cc1c[nH]c2ccccc12` it was -13.1% [at 11.4 µM].

The values above are taken from PubChem BioAssay AID1851 (National Center for Advancing Translational Sciences (NCATS), 2009).
